Only some compounds are listed: those with a hit (about 2.8% of all), similar ones and a draw of the others.
ATXN2 expr inh: Primary qHTS for Inhibitors of ATXN expression | AID 1745845, 2022 | HEK-293 ATXN2-luciferase reporter, luminescence, 24 h | Potency, µM (highest dose often 57 µM), inactives show top-dose activity change, negative = inhibition, usual class: inhibitors | 0.72% of 360,000 active; also: potency is read from the fitted curve at half-maximal effect; % is scaled to controls: 0 for no effect and ±100 for the full control effect; nearly all actives have a fitted effect of over 55% in size
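ATXN2-luciferase reporter cells (luciferase flanked by upstream and downstream ATXN2 gene portions) were treated 24 h at 37 °C with compounds at up to 57 uM. SteadyGlo luminescence gave expression; GF-AFC fluorescence gave viability.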
TGFb SMAD3 inh: qHTS for Inhibitors of TGF-b; HepG2 CAGA-GFP TGF-b/SMAD3 reporter, GFP fluorescence, 18 h; TGF-beta stimulated, 500 pg/mL final; Potency, µM (series often up to 46.1 µM), for inactives: top-dose activity, negative = inhibition, actives largely listed as inhibitors; 1.2% of 410,000 active; also: potency is read from the fitted curve at half-maximal effect; % is scaled to controls: 0 for no effect and ±100 for the full control effect; nearly all actives have a fitted effect of over 65% in size
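First, reporter cells (HEPG2 CAGA-GFP) rested 2 h at 37 degrees C. Next, compounds were pinned in and TGF-beta added to 500 pg/mL final. After 18 h, GFP was imaged per cell and summed per well.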
CtBP-E1A blk: qHTS Assay for Inhibitors of the CtBP/E1A Interaction | AID 651724, 2012 | 0.49% of 340,000 active | CtBP / adenovirus E1A interaction (AlphaScreen) | activity change, % (no concentration beside the values) | AlphaScreen GST-E1A/His-CtBP binding, 1536-well; stronger effect = lower value; in the data active = activity change below about -65%; inconclusive = mostly about -30% to -63%; also: % is scaled to controls: 0 for no effect and ±100 for the full control effect
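Protein mix (5X: 125 nM each GST-E1A, His-CtBP) was incubated with pinned compound 2 h at 37 deg C in dark, in 50 mM Tris pH 8.0 buffer with 300 mM NaCl. Glutathione donor and nickel acceptor beads followed; AlphaScreen signal read after 1 h.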
Six1-Eya2 blk: qHTS Assay for Inhibitors of the Six1/Eya2 Interaction; activity change, % (test concentration not listed); AlphaScreen GST-Six1/His-Eya2 binding, biochemical; stronger effect = lower value; AID 651725, 2012; Homeobox protein SIX1 (Homo sapiens) + Protein phosphatase EYA2 (Homo sapiens), …; 0.56% of 360,000 active; in the data active = activity change below about -65%; inconclusive = mostly about -30% to -63%; also: % is scaled to controls: 0 for no effect and ±100 for the full control effect
Target sequence (O00167 whole entry, looked up): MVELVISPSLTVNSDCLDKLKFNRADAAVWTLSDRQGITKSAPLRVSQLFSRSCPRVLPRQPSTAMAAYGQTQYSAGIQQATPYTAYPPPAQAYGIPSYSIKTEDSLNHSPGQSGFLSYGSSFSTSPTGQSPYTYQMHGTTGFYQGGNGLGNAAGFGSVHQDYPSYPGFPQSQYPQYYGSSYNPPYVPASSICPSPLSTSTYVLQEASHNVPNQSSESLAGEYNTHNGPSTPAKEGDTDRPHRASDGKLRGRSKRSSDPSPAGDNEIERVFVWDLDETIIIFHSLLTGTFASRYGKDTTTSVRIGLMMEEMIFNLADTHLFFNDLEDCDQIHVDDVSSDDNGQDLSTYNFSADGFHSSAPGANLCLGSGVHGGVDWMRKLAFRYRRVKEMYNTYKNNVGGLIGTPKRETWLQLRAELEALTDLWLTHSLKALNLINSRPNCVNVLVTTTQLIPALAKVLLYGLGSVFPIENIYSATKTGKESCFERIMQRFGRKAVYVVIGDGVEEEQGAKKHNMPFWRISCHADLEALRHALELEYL
Target sequence (Q15475 whole entry, looked up): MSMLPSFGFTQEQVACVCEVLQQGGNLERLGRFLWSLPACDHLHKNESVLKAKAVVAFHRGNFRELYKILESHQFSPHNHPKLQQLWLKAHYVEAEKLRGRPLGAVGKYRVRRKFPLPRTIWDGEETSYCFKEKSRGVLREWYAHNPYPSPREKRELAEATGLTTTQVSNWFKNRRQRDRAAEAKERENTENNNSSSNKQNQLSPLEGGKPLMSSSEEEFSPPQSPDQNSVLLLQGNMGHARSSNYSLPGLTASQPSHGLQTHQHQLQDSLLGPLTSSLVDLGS
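AlphaScreen with GST-Six1 and His-Eya2 (5X mix: 250 nM and 500 nM), glutathione donor and nickel acceptor beads; buffer 50 mM Tris pH 8.0, 300 mM NaCl, 1 mM TCEP; 1 h at 37 C in the dark.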
S2 tox: Viability Counterscreen for Primary qHTS for Inhibitors of ATXN expression; S2 cells (HEK-293 line with an ATXN2-luciferase reporter) viability, CellTiter-Fluor protease fluorescence, 24 h; Potency, µM (top dose mostly 56.7 µM), most hits filed as cytotoxic; 0.49% of 400,000 active; also: potency is read from the fitted curve at half-maximal effect; nearly all actives have a fitted effect of over 40% in size
HepG2 viability: qHTS for Inhibitors of TGF-b: Cytotox Counterscreen; Potency, µM (highest dose often 46.1 µM), for the others: at the top dose activity change, negative = cytotoxicity, most hits filed as cytotoxic; 0.76% of 410,000 active; HepG2 CAGA-GFP viability, ATP luminescence, 18 h; AID 588856, 2011; also: potency is read from the fitted curve at half-maximal effect
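HepG2 CAGA-GFP cells (1000/well, DMEM with 1% FBS) received compound, then TGF-beta at 500 pg/mL final, and were incubated 18 hours at 37 degrees C. Viability was read by CellTiter-Glo luminescence. Media-only wells were set as complete cell-killing and DMSO as no toxicity.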
Numbers without * were called inactive; i = inactive; ? = inconclusive; · = no result given; ! = a repeat was not active. Unless noted, calls follow the shape of the dose curve; as a rule, active = well fitted curve in the direction sought with a large enough effect; inconclusive = small, poorly fitted or top-dose-only effect, or another doubt; inactive = no such curve, though single readings can be large; an effect the other way counts as inactive or inconclusive.

SMILES | ATXN2 expr inh | TGFb SMAD3 inh | CtBP-E1A blk | Six1-Eya2 blk | S2 tox | HepG2 viability
CCOC(=O)c1cc(-c2ccc(C)cc2)n(CC(=O)Nc2ccc(OC)c(Cl)c2)c1C | 0.3% | 1.6% | · | · | i | -6.7%
Nc1nnnn1/N=C/c1ccc(Br)cc1 | -6.7% | 12.2% | 6.9 | 5.5 | i | 6.9%
CCC1CCCCN1S(=O)(=O)c1cc(C(=O)Nc2ccc(C)c(F)c2)ccc1F (stereo not drawn) | · | 11.2µM* | · | · | · | -14.1%
CC(=O)OCC(=O)[C@@]1(O)CC[C@H]2[C@@H]3CCC4=CC(=O)C=C[C@]4(C)[C@@H]3[C@@H](O)C[C@@]21C | -3.1% | · | · | · | · | ·
Nc1c(C(=O)N2CCOCC2)sc2nc3c(cc12)CCCC3 | 3.16µM* | 3.8% | 12.7 | 2.2 | i | -15.7%
CCC(COC)NC(=O)c1cnn(-c2ncc3c(n2)-c2ccccc2CC3)c1C (stereo not drawn) | · | · | · | · | i | ·
CC(=O)NC1=CC(=O)c2nonc2C1=O | · | ? | · | · | · | -96.3%
CCOC(=O)c1c(NC(C)=O)sc2c1CCC(C=O)=C2Sc1ccccc1 | 28.2µM* | ? | 2.3 | -8.7 | · | -46.3%
COc1ccc(NC(=O)C2Cc3c(-c4ccc5c(c4)OCO5)ccnc3O2)cc1OC (stereo not drawn) | ? | -5.7% | -5.1 | -12.4 | 2.51µM* | -38.0%
COc1ccc(OC)c(Nc2c3c(nc4ccccc24)CCC3)c1 | 0.0% | 11.2µM*! | -26.5 | -21.8 | ? | -13.6%
CCOC(=O)C(Oc1ccc2c(-c3ccccc3)cc(=O)oc2c1C)c1ccccc1 (stereo not drawn) | -16.8% | 0.2% | 11.5 | 0.5 | i | 2.5%
Cc1ccc(Cl)cc1-n1ncc2c(NC3CCCCCC3)ncnc21 | ? | 11.2µM* | · | · | ? | -33.0%
COC(=O)[C@@H]1CCCN1Cc1ccc2c(c1)CN(Cc1ccccc1F)CCO2 | · | · | · | · | i | ·
c1ccc(-c2nc3cc4ccccc4cc3[nH]2)nc1 | -21.6% | -29.6% | -10.7 | -23.5 | i | 8.91µM*
Cc1cc(-n2c(SCC(=O)NCCC3=CCCCC3)nc3n[nH]c(C)c3c2=N)ccc1Cl | · | ? | · | -3.7 | ? | -79.2%
COc1ccc(CN2Cc3ccccc3OC(c3ccccc3OC)C2)c(O)c1 (stereo not drawn) | · | · | · | · | i | ·
COc1cc(NC(=O)CN2C(=O)COc3ccc(S(=O)(=O)N4CCCCC4)cc32)cc(OC)c1 | 6.6% | -0.8% | -72.9* | ? | i | -3.7%
CCC(=O)Oc1ccc2c(c1)CC[C@@H]1[C@@H]2CC[C@]2(C)[C@@H](OC(=O)CC)CC[C@@H]12 | · | · | · | · | i | ·
COc1cccc(CN2C(=O)NC(C)(C3CCN(Cc4ccc(C)o4)CC3)C2=O)c1OC (stereo not drawn) | · | · | · | · | i | ·
Cc1cc(=O)oc2cc(O[C@@H]3SC[C@@H](O)[C@H](O)[C@H]3O)ccc12 | 12.9% | · | · | · | i | ·
Cc1c(CCOC(=O)c2ccc(Cl)cc2Cl)sc[n+]1CC(=O)c1ccc(Br)cc1 | · | ? | · | -7.7 | i | 14.1µM*
S=C1NC2=C(CCC/C2=C\c2ccccc2)C(c2ccccc2)N1 (stereo not drawn) | -2.8% | ? | -12.7 | -12.1 | i | -31.8%
CCc1ccc(NCc2cc3cc4c(cc3n(CC(=O)Nc3cccc(OC)c3)c2=O)OCO4)cc1 | 2.5% | ? | · | · | i | -28.7%
CC1CCc2sc(NC(=O)c3ccc(N4C(=O)CCC4=O)cc3)c(C(N)=O)c2C1 (stereo not drawn) | -17.1% | ? | 2.3 | -2.1 | i | 1.8%
CCCc1nc2sc3c(N4CCC(C)CC4)ncnc3c2c2c1CCCC2 | 11.3% | -12.5% | · | · | i | 6.9%
SMILES | ATXN2 expr inh | TGFb SMAD3 inh | CtBP-E1A blk | Six1-Eya2 blk | S2 tox | HepG2 viability
O=C(NNc1c2ccccc2nc2ccccc12)c1ccccc1O | ? | ? | -72.5* | ? | · | -31.7%
CCOC(=O)C1=C(O)c2ccccc2C(=O)/C1=C\c1ccc(C)cc1 | ? | ? | -9.9 | -21.7 | · | 11.2µM*
Cc1c(Cl)cccc1-n1c(SCC(=O)NCc2ccccc2)nc2n[nH]c(C)c2c1=N | · | 11.2µM* | · | · | · | -60.2%
COc1ccc(C(=O)CCN(C)C)c2ccccc12 | · | 6.31µM* | · | · | · | -103.2%
O=C(COC(=O)c1ccc([N+](=O)[O-])o1)Nc1ccc(N2CCOCC2)cc1 | 8.3% | -10.0% | -22.4 | 1.7 | i | -19.9%
CC[N+](CC)(CC)CCOc1ccc(/C=C/c2ccccc2)cc1 | 17.8µM*! | -9.5% | -0.4 | 3.0 | ? | 0.2%
C=CCOC(=O)C1=C(C)NC(C)=C(C(=O)OCC=C)C1/C=C/c1ccccc1 | -19.2% | ? | 22.4 | 14.6 | i | 12.6µM*
CC(C)(OCc1nn(Cc2ccccc2)c2ccccc12)C(=O)O | -1.6% | · | · | · | · | ·
Cc1oc(-c2ccccc2NC(=O)c2ccccc2)nc1CNC(=O)c1cccc(-n2cccn2)c1 | · | · | · | · | i | ·
CCOC(=O)C(=CNc1ccc2c(c1)nnn2-c1ccc(Cl)cc1)C(=O)OCC | 23.8µM* | 7.6% | -4.6 | -15.9 | ? | 16.2%
CCCCCCCCn1c(=O)c(C(=O)OC)c(N)c2ccccc21 | -32.7% | 15.8µM* | -22.3 | -6.6 | ? | -66.4%
Cn1cnc([N+](=O)[O-])c1S(=O)(=O)Oc1ccc(Cl)cc1 | ? | ? | -5.9 | 0.8 | · | 22.4µM*
